This note sets out measurements from ChEMBL document CHEMBL4513216, “Probing the Open Global Health Chemical Diversity Library for Multistage-Active Starting Points for Next-Generation Antimalarials” (ACS Infect Dis, 2020).

The campaign covered roughly 68,000 compounds. About 2,700 (4%) showed an effect of 50% or more. This excerpt belongs to a sample that is enriched for strong results.

This experiment concerns Plasmodium berghei. Nature of the experiment: Screen against P. berghei liver stage (PbLuc), transformed with Luciferase, at 2uM. Format: functional, HepG2. The note with it: tested at 2 uM.
`O=C(O)c1cc(S(=O)(=O)Nc2cccc3c2OCCO3)c(Cl)cc1F`: the INHIBITION amounted to -47.76%.
For the compound `CCc1nnc2n1CCN(C=C1NN=C(c3occc3C)O1)C2`, the INHIBITION was -27.57%.
For `CC(C)(C)Oc1ccc(CN)c(C(F)(F)F)c1`, the INHIBITION is reported as 50.01%.
`c1ccc(-c2nc(CCNCc3cccnc3)co2)cc1`: the INHIBITION is 30.88%.
In the case of `CN(CC(O)C1CC1)C(=O)Nc1ccc(F)c(-n2cccc2)c1` (stereo unspecified), the INHIBITION came out at 42.76%.
Regarding `NC(=O)c1ccc(CN2CCC(N3CCCC3)CC2)cc1`, the INHIBITION was -29.69%.
With `CCn1c(Nc2ccccc2OC)nc2c(C)nn(C)c2c1=O`, the INHIBITION was -18.88%.
For the compound `Cc1nc2c(c(=O)[nH]1)CN(Cc1ccc3c(c1)CCCN3C)CC2`, the INHIBITION came to 30.25%.
Regarding `Cc1ccc(-c2c(-c3ccccc3)ncn2CCCN2CCOCC2)o1`, the INHIBITION was 33.9%.
Then `Cn1nccc1C(=O)N1CCN(C(=O)C2CC2)[C@@H]2CS(=O)(=O)C[C@@H]21`, with 17.73%; and `CN(C)CCCN1CC2(CCN(C3CCCOC3)CC2)OC1=O` (stereo unspecified), with 24.81%; and `Cc1nc(CN2CCC3(CC2)CCN(C(=O)c2cscn2)C3)cs1`, with 36.75%.
Turning to `O=C1CCSCC(C(=O)N2CCCC2)N1` (stereo unspecified), the INHIBITION is recorded as 19.35%.
`NC(=O)CN1CCCCC1c1nc(N)ncc1-c1cccc(F)c1` (stereo unspecified): the INHIBITION is 18.64%.
As for `CC(C)c1nn(C)c(N(C)C)c1CNCCC(=O)NC1CCCC1`, the INHIBITION is -0.64%.
With `Cc1ncc(CN(C)C(=O)Nc2cccc(N3CCOC3=O)c2)s1`, the INHIBITION is listed as -127.85%.
Then `Cc1ccc(CN2CCc3nnc(CN4CCCC4=O)n3CC2)s1`, with 60.6%; and `Cc1csc(N2CCN(C(=O)c3c(C)oc(C)c3C)CC2)n1`, with 58.52%.
In the case of `COCCN1CC[C@]2(CN(C(=O)c3ccc[nH]3)C[C@H]2C)C1=O`, the INHIBITION was 16.21%.
Regarding `Cn1cccc1C(=O)N1CCC2(CC1)CN(S(C)(=O)=O)c1ccccc12`, the INHIBITION is given as 38.64%.
As for `Cc1cc(C[S+]([O-])CC(=O)NCc2ccccc2)no1` (stereo unspecified), the INHIBITION is -15.28%.
For the compound `Cc1cnc(NCc2cnn(C)c2)nc1-c1cnn(C)c1`, the INHIBITION is reported as 10.13%.
As to `CC1(C)CC(=O)N(CC(=O)Nc2ccon2)c2ccccc21`, the INHIBITION is 40.97%.
As to `CC(=O)N1CCO[C@@H]2CN(S(=O)(=O)c3ccc(C)cc3)CC[C@@H]2C1`, the INHIBITION stood at -24.35%.
For `Cn1cc(N2CC3(CCN(Cc4cccnc4)CC3)OCC2=O)cn1`, the INHIBITION is listed as 54.44%.
`CCN(CC)c1nc(Nc2cccc(C(=O)O)c2)nc2ccccc12`: the INHIBITION is reported as 22.51%.
Then `COCC1CC2(CCN(Cc3nccn3C)CC2)CN1c1ncccn1` (stereo unspecified), with 12.88%; and `CCCC(=O)NCC(=O)NC(c1ccc(Cl)cc1)C(F)(F)F` (stereo unspecified), with 28.25%; and `O=C(c1ccnnc1)N1C[C@@H]2COC[C@]2(COCC2CC2)C1`, with -57.61%.
For `Cc1noc(OCC(=O)N2CCCCC2C)n1` (stereo unspecified), the INHIBITION came to 50.32%.
On to `O=C1CC(c2ccc(C(=O)O)cc2)c2ncn(-c3ccccc3)c2N1` (stereo unspecified), for which the INHIBITION is recorded as -29.53%.
With `COc1cccc(CN(C)Cc2[nH]c3ccccc3c2C)c1O`, the INHIBITION is reported as 33.32%.
With `CC(C)OC(=O)N1CCCCC1CCn1cccn1` (stereo unspecified), the INHIBITION is reported as 29.71%.
For the compound `CC[C@H]1N(CC2CCOCC2)CCC[C@]12CCC(=O)N2`, the INHIBITION amounted to 65.91%.
Regarding `CC(NCC1CCN(CCO)CC1)c1cccnc1` (stereo unspecified), the INHIBITION came to -4.09%.
On to `NC(=O)COc1ccc(CN2CCC(O)(CN3CCCCC3)C2)cc1Cl` (stereo unspecified), for which the INHIBITION is on record as -32.93%.
`Cc1nccn1CCN(C)c1nc(-c2ccc(Cl)cc2)nc2c1CNC2`: the INHIBITION came to 19.59%.
On to `Cc1cc(C(=O)N2CCc3ncnc(-c4cnn(C)c4)c3CC2)c(C)o1`, for which the INHIBITION came to 55.94%.
Turning to `COCCN1C=NC2(CCC(C(=O)Nc3ccc(C)cc3)CC2)C1=O` (stereo unspecified), the INHIBITION is -76.06%.
Then `Cc1cc(CS(=O)(=O)NCC2CCCCC2)on1`, with 10.22%; and `CC(C)c1cnc(CN(C)C2CCN(CCc3cnn(C)c3)C2)o1` (stereo unspecified), with 5.59%.
Consider `CS(=O)(=O)CCN1CCC(Nc2c(Cl)cccc2C#N)CC1`, for which the INHIBITION is recorded as -23.01%.
For the compound `Cn1c(N)nnc1SCc1cc(Br)ccc1Cl`, the INHIBITION worked out at 55.36%.
As to `Cc1nn(C)c(Cl)c1C1CCCN1C(=O)c1cnc[nH]1` (stereo unspecified), the INHIBITION stood at 8.37%.
On to `Cc1nsc(N2CCN(C(=O)Nc3cccc(F)c3)CC2)n1`, for which the INHIBITION is on record as 45.82%.
For the compound `CC(=O)N1CC[C@@H]2CN(Cc3ccncc3)S(=O)(=O)[C@@H]2CC1`, the INHIBITION is listed as -66.17%.
As for `Cc1cc(NC(=O)C(C)C)n(-c2nc(C)c(C)c(=O)[nH]2)n1`, the INHIBITION turned out to be 27.11%.
In the case of `CC(NC(=O)NCCCNS(C)(=O)=O)c1ccncc1` (stereo unspecified), the INHIBITION is given as 9.9%.
Consider `Cc1ccc(CNC(=O)NC2CCN(CC(F)F)CC2)cc1`, for which the INHIBITION is -5.19%.
For the compound `O=S(=O)(c1ccccc1F)N1CCCCC1c1cc[nH]n1` (stereo unspecified), the INHIBITION was -16.62%.
Consider `O=C(NC1CCS(=O)(=O)c2ccccc21)c1sccc1C1CC1` (stereo unspecified), for which the INHIBITION is recorded as -10.14%.
With `CC1N(C)C(=O)COC12CCN(Cc1nccs1)CC2` (stereo unspecified), the INHIBITION is given as -52.93%.
`Cc1ncc(S(C)(=O)=O)c(N2CCCCCC2)n1`: the INHIBITION was 2.97%.
Then `Cc1nnc(NC(=O)CN2CCCC2c2noc(C3CC3)n2)s1` (stereo unspecified), with -32.11%; and `COc1ccc(CNC(=O)C(NC(=O)Cc2ccccc2)C(C)C)cn1` (stereo unspecified), with -129.64%; and `COc1ccccc1OCCNCc1c(C(C)C)nn(C)c1N(C)C`, with 7.64%.
Consider `CCCS(=O)(=O)NC(=O)c1ccc(Br)o1`, for which the INHIBITION came out at 56.8%.
The value for `Cc1ccc(C(=O)N2CCN(Cc3ccc(C#N)cc3)CC2)n1C` was 28.18%.
For the compound `c1ccc(CN2CCN(C3CCOC4(CCOCC4)C3)CC2)nc1` (stereo unspecified), the INHIBITION is -14.69%.
Then `COc1cccc(CNc2c(C)cnc3c2c(=O)n(C)c(=O)n3C)c1`, with -9.49%.
With `O=C1[C@@H]2CN(C3CCOCC3)C[C@H]2CCN1CC1CC1`, the INHIBITION is 27.65%.
As to `CN(Cc1cscn1)C1CCN(C(=O)OC(C)(C)C)CC1`, the INHIBITION is -33.82%.
In the case of `CC(Cn1cccn1)NCC(=O)NCCc1cccs1` (stereo unspecified), the INHIBITION turned out to be 66.99%.
As for `Cc1ccc(NC(C)(C)c2nnnn2-c2ccc(Cl)cc2)c(C)c1`, the INHIBITION is reported as -0.62%.
The value for `Fc1cnc(N2CCO[C@H]3[C@H](OCC4CCOCC4)CC[C@@H]32)nc1` was -39.98%.
As to `CC1CCN(C(=O)c2cc(NC(=O)c3ccccc3)n(C)n2)CC1`, the INHIBITION was -57.06%.
As for `Nc1nc(NCCO)cc(N2CCc3c([nH]c4ccccc34)C2)n1`, the INHIBITION amounted to -14.75%.
Consider `CC(C)(C)c1cc(CNC(=O)c2cc(COc3ccccc3)[nH]n2)[nH]n1`, for which the INHIBITION amounted to -103.13%.
On to `CCCc1noc(CNc2ccc(C(=O)N3CCCC3)cc2C)n1`, for which the INHIBITION is given as -11.2%.
As to `Oc1nc(-c2cnccn2)nc2c1CCN(Cc1ccccn1)C2`, the INHIBITION is on record as 19.47%.
Consider `COc1cccc(N2CCN(C(=O)C(C)Oc3ccccc3)CC2=O)c1` (stereo unspecified), for which the INHIBITION is 24.28%.
Consider `CCOCCCC(=O)Nc1cccnc1-n1ccnc1C`, for which the INHIBITION is reported as -12.09%.
As to `O=C(C1CCC1)N1CCCn2nc(CNc3ncccn3)cc2C1`, the INHIBITION was determined as 52.47%.
As for `CCn1c(N)nc2cc(C(=O)N3CCCOCC3)cnc21`, the INHIBITION stood at 40.47%.
On to `CC(=O)c1ccc(F)cc1-c1cc(NCCO)nc2[nH]ccc12`, for which the INHIBITION came out at 6.85%.
On to `O=C(CN1CCOC1=O)N1CCC2(CCc3ccccc32)CC1`, for which the INHIBITION stood at 55.36%.
Regarding `COc1ccnc(N2CCN(CC(=O)N3CCC(C)CC3)CC2)n1`, the INHIBITION worked out at 39.72%.
Take `Cn1cc(N2CCC(NC(=O)c3c(F)cccc3Cl)C2=O)cn1` (stereo unspecified): the INHIBITION is on record as 50.98%.
With `O=C(O)c1ccn(COc2c(Cl)cccc2Cl)n1`, the INHIBITION is recorded as 10.62%.
The value for `CCN1C(=O)CCCC12CCCN(C(=O)c1cc(C)oc1C)C2` (stereo unspecified) was 19.09%; that for `CCc1ncc(C(=O)N2CCN(c3cnn(C)c(=O)c3)CC2)cn1` was 24.36%; that for `CN(C)C(=O)CN1C[C@H]2CN(Cc3cccc(F)c3)C(=O)[C@H]2C1` was 53.98%.
With `Cc1nc(CNc2ncc(Br)cn2)n[nH]1`, the INHIBITION is on record as 33.78%.
On to `O=C1Nc2ccccc2C12CCN(Cc1nccs1)CC2`, for which the INHIBITION amounted to 21.61%.
`Cc1nc2ccccc2nc1CN1CCCCC1Cn1cncn1` (stereo unspecified): the INHIBITION stood at 12.74%.
`CNS(=O)(=O)Cc1cccc(CNc2ccc(C#N)cn2)c1`: the INHIBITION is 19.12%.
For `CO[C@H]1CCN(S(=O)(=O)c2cn(C)cn2)[C@H]1Cc1ccccc1`, the INHIBITION was determined as 74.27%.
Take `CCCNC(=O)N1CCc2ccc(S(=O)(=O)N3CCN(C)CC3)cc2C1`: the INHIBITION came to 30.62%.
Regarding `CC(=O)N(Cc1noc(C2CC2)n1)C1CCN(Cc2nccn2C)C1` (stereo unspecified), the INHIBITION is recorded as -27.69%.
The value for `CC(C)c1nc2c(n1C)CCN(CC(=O)Nc1ccnn1C(C)C)C2` was -42.83%.
Regarding `CC[C@@H](CO)NC(=O)c1cc(COc2ccc(OC)cc2Cl)[nH]n1`, the INHIBITION worked out at 69.67%.
Take `O=C(O)c1nnn(Cc2cccc(C(F)(F)F)c2)c1-c1ccncc1`: the INHIBITION is given as 43.75%.
Then `c1ccc(Cn2cc3c(n2)C(CNCc2ccco2)OCC3)nc1` (stereo unspecified), with 15.96%.
Regarding `O=C(CN1CCCC(O)C1)NC(=O)NCc1cccs1` (stereo unspecified), the INHIBITION was found to be -4.29%.
`Cc1ccnc(OC[C@]23COC[C@H]2CN(C(=O)Cc2ccsc2)C3)n1`: the INHIBITION is 11.1%.
The value for `c1ccc(CCNC2CCc3ncnn3C2)nc1` (stereo unspecified) was -56.99%.
On to `CN(C)CC1CN(Cc2nc(-c3cccnc3)no2)CCO1` (stereo unspecified), for which the INHIBITION is reported as 52.17%.
Regarding `CC(C)C1=NOC(c2nc(Cc3ccccc3)no2)C1` (stereo unspecified), the INHIBITION was 50.46%.
`Cc1cc(C(=O)N(C)Cc2cccs2)nc(N2CCOCC2)n1`: the INHIBITION is reported as -3.54%.
As to `CNC(=O)CN1CCN(C(=O)c2ccn(C)c(=O)c2)CC1`, the INHIBITION is reported as -16.28%.
For `CN(C)C(=O)c1ccc2ccc(N3CCN(CC4CC4)CC3)n2c1`, the INHIBITION is recorded as 19.96%.
